The results in this text go back to PubChem BioAssay (NCATS).

Inconclusive results are not listed. A number with no mark means an inactive call. Calls of active or inactive are those of the source. The call rests on the fitted dose curve; in most records, active means well fitted cell-killing curve with a large enough effect; inconclusive means small, poorly fitted or top-dose-only effect, or effect the other way; inactive means flat fitted curve, though single readings scatter.

Common to all, as to assay: Primary qHTS to identify gynecologic anti-cancer compounds using libraries of approved drugs and bioactive compounds (AID 1345084); further: nearly all actives have a fitted effect of over 55% in size
Background: Quantitative high-throughput screening tests each substance at several concentrations.

The subject of one assay is C33A. To be noted: Gynecologic cancer cell panel viability, ATPlite luminescence, 48 h; series mostly up to 57.5 µM. In a few lines: (§1)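 Five-point cytotoxicity, 48 h drug exposure at 37 C, 5% CO2, on cells seeded 16 h beforehand. ATP content read by ATPlite luminescence.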
(In general: ATP-based viability assays read luminescence as a measure of living cells.)

A further assay relates to CAOV3. As to conditions: Gynecologic cancer cell panel viability, ATPlite luminescence, 48 h; series mostly up to 57.5 µM. The essentials: as §1
In a further assay the test system is CASKI. As to conditions: Gynecologic cancer cell panel viability, ATPlite luminescence, 48 h; series mostly up to 57.5 µM. In a few lines:
as §1

A further assay relates to Es-2. To be noted: Gynecologic cancer cell panel viability, ATPlite luminescence, 48 h; series mostly up to 57.5 µM. The essentials:
as §1

For the next assay, the system named is HeLa. To be noted: Gynecologic cancer cell panel viability, ATPlite luminescence, 48 h; series mostly up to 57.5 µM. The essentials:
as §1

The test system of the next assay is Hek293T. As to conditions: Gynecologic cancer cell panel viability, ATPlite luminescence, 48 h, control line for the selectivity index; series mostly up to 57.5 µM. In a few lines:
as §1

The test system of the next assay is JEG-3. To be noted: Gynecologic cancer cell panel viability, ATPlite luminescence, 48 h; series mostly up to 57.5 µM. The essentials:
as §1

For a further assay, the system named is OV90. As to conditions: Gynecologic cancer cell panel viability, ATPlite luminescence, 48 h; series mostly up to 57.5 µM. In a few lines:
as §1

The subject of the next assay is PA-1. As to conditions: Gynecologic cancer cell panel viability, ATPlite luminescence, 48 h; series mostly up to 57.5 µM. In a few lines:
as §1

The next assay relates to SKOV3. To be noted: Gynecologic cancer cell panel viability, ATPlite luminescence, 48 h; series mostly up to 57.5 µM. In a few lines:
as §1

A further assay has as its system Tov-21-G. To be noted: Gynecologic cancer cell panel viability, ATPlite luminescence, 48 h; series mostly up to 57.5 µM. The essentials: as §1
A further assay deals with Tov112D. To be noted: Gynecologic cancer cell panel viability, ATPlite luminescence, 48 h; series mostly up to 57.5 µM. The essentials:
as §1
Potency means the concentration at half of the fitted maximal effect.

Take `C=C[C@H]1[C@H](O[C@@H]2O[C@H](CO)[C@@H](O)[C@H](O)[C@H]2O)OC=C(C(=O)OC)[C@H]1C[C@@H]1c2cc(O)c(O)cc2CCN1C(C)=O`: the Potency entry in the assay with C33A, in the assay with CAOV3, in the assay on CASKI, in the assay with Es-2, in the assay with HeLa and in the assay with Hek293T was “inactive” each time. The Potency result in the assay with JEG-3, with OV90, with PA-1, in the assay with SKOV3, in the assay with Tov-21-G and with Tov112D was “inactive” in each case.

`COc1ccc(/C=C/C(=O)O[C@@H]2[C@@H](O)[C@@H](O)[C@H](O[C@@H]3C=C(CO)[C@H]4[C@H](O[C@@H]5O[C@H](CO)[C@@H](O)[C@H](O)[C@H]5O)OC=C[C@H]43)O[C@H]2C)cc1O`: the Potency result with C33A, with CAOV3, with CASKI, in the assay with Es-2, in the assay on HeLa and in the assay on Hek293T was “inactive” throughout. In addition, the Potency result in the assay on JEG-3, with OV90, in the assay on PA-1, with SKOV3, in the assay with Tov-21-G and in the assay on Tov112D was “inactive” throughout.

For the compound `CCOC(=O)c1cc(C#N)c(N2CCC(C(=O)NS(=O)(=O)Cc3ccccc3)CC2)nc1C`, the Potency result in the assay with C33A, in the assay with CAOV3, in the assay on CASKI, in the assay with Es-2, with HeLa and with Hek293T was “inactive” throughout. In addition, the Potency entry in the assay on JEG-3, with OV90, in the assay on PA-1, with SKOV3, in the assay with Tov-21-G and in the assay with Tov112D was “inactive” each time.

`CCn1cc(NC(=S)Nc2cc(Cl)ccc2OC)c(C(N)=O)n1`: the Potency entry in the assay on C33A, in the assay on CAOV3, in the assay on CASKI, in the assay with Es-2, with HeLa and with Hek293T was “inactive” each time. Further, the Potency entry in the assay with JEG-3, with OV90, in the assay on PA-1, with SKOV3, with Tov-21-G and with Tov112D was “inactive” throughout.

For `CC(=O)OC1CC2(C)C3=CCC4(C)C5C(O)C(O)C(C(C)C)C5(C)CCC4(C)C3CCC2C(C)(C)C1OC1OC(CO)C(O)C(O)C1O` (stereo not given), the Potency result with C33A, in the assay on CAOV3, with CASKI, with Es-2, with HeLa and in the assay on Hek293T was “inactive” each time. Moreover, the Potency result in the assay with JEG-3, in the assay on OV90, with PA-1, with SKOV3, in the assay with Tov-21-G and in the assay on Tov112D was “inactive” in each case.

Take `Cn1c2ccc(F)cc2c2c(C(=O)N3CCCC3)cn(-c3ccccc3)c(=O)c21`: the Potency entry in the assay on C33A, with CAOV3, with CASKI, in the assay on Es-2, with HeLa and in the assay on Hek293T was “inactive” each time. Besides, the Potency entry with JEG-3, with OV90, with PA-1, with SKOV3, in the assay on Tov-21-G and in the assay with Tov112D was “inactive” throughout.

Consider `CC1=CC(=O)CC(C)(C)C1/C=C/C(C)O[C@@H]1O[C@H](CO)[C@@H](O)[C@H](O)[C@H]1O[C@@H]1OC[C@](O)(CO)[C@H]1O` (stereo not given in full), for which the Potency result in the assay on C33A, with CAOV3, in the assay with CASKI, in the assay with Es-2, with HeLa and in the assay on Hek293T was “inactive” in each case. The Potency entry with JEG-3, in the assay on OV90, in the assay with PA-1, in the assay with SKOV3, in the assay with Tov-21-G and in the assay on Tov112D was “inactive” in each case.

As for `CC12CCC(C(OC3OC(COC4OCC(O)(CO)C4O)C(O)C(O)C3O)C1)C(C)(C)O2` (stereo not given), the Potency result with C33A, in the assay with CAOV3, in the assay on CASKI, in the assay on Es-2, in the assay with HeLa and with Hek293T was “inactive” in each case. Further, the Potency result with JEG-3, in the assay on OV90, in the assay on PA-1, in the assay with SKOV3, with Tov-21-G and with Tov112D was “inactive” throughout.

Regarding `CCC[C@@H]1O[C@@H]2C[C@H]3[C@@H]4CCC5=CC(=O)C=C[C@]5(C)[C@H]4[C@@H](O)C[C@]3(C)[C@]2(C(=O)CO)O1`, the Potency entry in the assay with C33A, in the assay with CAOV3, in the assay on CASKI, with Es-2, with HeLa and with Hek293T was “inactive” each time. Moreover, the Potency result in the assay on JEG-3, in the assay on OV90, with PA-1, in the assay with SKOV3, in the assay with Tov-21-G and with Tov112D was “inactive” each time.

As to `COC(=O)[C@@H](O)[C@H]1[C@@]2(C)CC3(O)[C@@H](C(=O)[C@H]2O)[C@]24O[C@]25CC(=O)O[C@@H](c2ccoc2)[C@]5(C)CCC4[C@]13C` (stereo not given in full), the Potency result in the assay with C33A, in the assay on CAOV3, in the assay with CASKI, in the assay on Es-2, in the assay with HeLa and in the assay with Hek293T was “inactive” in each case. The Potency result in the assay with JEG-3, with OV90, with PA-1, in the assay on SKOV3, in the assay on Tov-21-G and in the assay on Tov112D was “inactive” each time.

On to `CC1(O)CC(O)C2(O)C=COC(O[C@@H]3O[C@H](CO)[C@@H](O)[C@H](O)[C@H]3O)C12` (stereo not given in full), for which the Potency entry in the assay on C33A, in the assay on CAOV3, in the assay on CASKI, in the assay on Es-2, with HeLa and in the assay with Hek293T was “inactive” in each case. Also, the Potency result in the assay on JEG-3, in the assay on OV90, in the assay with PA-1, in the assay on SKOV3, in the assay with Tov-21-G and in the assay with Tov112D was “inactive” in each case.

As to `C=C[C@@H]1[C@H](O[C@@H]2O[C@H](CO)[C@@H](O)[C@H](O)[C@H]2O)OC=C(C(=O)O)[C@H]1CCOC(=O)/C=C/c1ccc(O)c(O)c1`, the Potency result in the assay with C33A, with CAOV3, with CASKI, in the assay on Es-2, with HeLa and in the assay with Hek293T was “inactive” in each case. Besides, the Potency entry with JEG-3, in the assay on OV90, in the assay with PA-1, in the assay on SKOV3, in the assay with Tov-21-G and in the assay on Tov112D was “inactive” in each case.

Regarding `O=C(CN1C(=O)C2(CCCC2)NCC1c1cc(F)cc(F)c1)Nc1ccc2c(c1)CC1(C2)C(=O)Nc2ncccc21` (stereo not given), the Potency entry in the assay with C33A, in the assay with CAOV3, with CASKI, with Es-2, with HeLa and in the assay with Hek293T was “inactive” each time. Also, the Potency entry in the assay on JEG-3, in the assay with OV90, in the assay on PA-1, with SKOV3, with Tov-21-G and in the assay with Tov112D was “inactive” each time.

In the case of `COc1c/c(=C2\C=c3ccccc3=N2)[nH]/c1=C\c1[nH]c(C)cc1C`, the Potency was 1.41 µM (active) in the assay with C33A; 10 µM (active) in the assay with CAOV3; 12.6 µM (active) with CASKI; 2.51 µM (active) with Es-2; 10 µM (active) in the assay with HeLa; 6.31 µM (active) with Hek293T. The Potency with JEG-3 was 7.94 µM (active); with OV90 it was 2.24 µM (active); in the assay on PA-1, 2 µM (active); in the assay on SKOV3, 10 µM (active); in the assay with Tov-21-G, 14.1 µM (active); with Tov112D it was 3.55 µM (active).

As to `CC1CCC2(C(=O)O)CCC3(C)C(=CCC4C5(C)CCC(O)C(C)(CO)C5CCC43C)C2C1(C)O` (stereo not given), the Potency result with C33A, with CAOV3, in the assay with CASKI, in the assay with Es-2, in the assay with HeLa and in the assay with Hek293T was “inactive” each time. Moreover, the Potency entry in the assay with JEG-3, with OV90, in the assay with PA-1, with SKOV3, in the assay on Tov-21-G and in the assay with Tov112D was “inactive” throughout.
